In PubChem BioAssay (Tox21):
Records with an inconclusive call do not appear. Active and inactive are the calls of the source. Unless noted, the call rests on the fitted dose curve; in most records, active means well fitted curve in the direction sought with a large enough effect in the repeat runs; inconclusive means weak or mixed curves; inactive means no such curve, though single readings can be large; an effect the other way counts as inactive or inconclusive.

Assays:
[1] = qHTS assay to identify small molecule antagonists of the androgen receptor (AR) signaling pathway using the MDA cell line in the presence of 0.5 nM R1881 - cell viability counter screen (AID 1259242); further: nearly all actives have a fitted effect of over 45% in size; further: potency means the concentration at half of the fitted maximal effect
Procedure, shortened: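 qHTS format. MDA-kb2 (MMTV-luc, AR/GR responsive) + cpd + 0.5 nM R1881 final, 16 hr 37C/0% CO2 → CellTiter-Fluor 30 min → fluorescence intensity.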

[2] = target: Androgen receptor (Homo sapiens) (UniProt P10275); assay: qHTS assay to identify small molecule antagonists of the androgen receptor (AR) signaling pathway using the MDA cell line in the presence of 0.5 nM R1881 (AID 1259243); further: nearly all actives have a fitted effect of over 50% in size; further: potency means the concentration at half of the fitted maximal effect
Sequence of Androgen receptor (Homo sapiens) (P10275 whole entry, looked up): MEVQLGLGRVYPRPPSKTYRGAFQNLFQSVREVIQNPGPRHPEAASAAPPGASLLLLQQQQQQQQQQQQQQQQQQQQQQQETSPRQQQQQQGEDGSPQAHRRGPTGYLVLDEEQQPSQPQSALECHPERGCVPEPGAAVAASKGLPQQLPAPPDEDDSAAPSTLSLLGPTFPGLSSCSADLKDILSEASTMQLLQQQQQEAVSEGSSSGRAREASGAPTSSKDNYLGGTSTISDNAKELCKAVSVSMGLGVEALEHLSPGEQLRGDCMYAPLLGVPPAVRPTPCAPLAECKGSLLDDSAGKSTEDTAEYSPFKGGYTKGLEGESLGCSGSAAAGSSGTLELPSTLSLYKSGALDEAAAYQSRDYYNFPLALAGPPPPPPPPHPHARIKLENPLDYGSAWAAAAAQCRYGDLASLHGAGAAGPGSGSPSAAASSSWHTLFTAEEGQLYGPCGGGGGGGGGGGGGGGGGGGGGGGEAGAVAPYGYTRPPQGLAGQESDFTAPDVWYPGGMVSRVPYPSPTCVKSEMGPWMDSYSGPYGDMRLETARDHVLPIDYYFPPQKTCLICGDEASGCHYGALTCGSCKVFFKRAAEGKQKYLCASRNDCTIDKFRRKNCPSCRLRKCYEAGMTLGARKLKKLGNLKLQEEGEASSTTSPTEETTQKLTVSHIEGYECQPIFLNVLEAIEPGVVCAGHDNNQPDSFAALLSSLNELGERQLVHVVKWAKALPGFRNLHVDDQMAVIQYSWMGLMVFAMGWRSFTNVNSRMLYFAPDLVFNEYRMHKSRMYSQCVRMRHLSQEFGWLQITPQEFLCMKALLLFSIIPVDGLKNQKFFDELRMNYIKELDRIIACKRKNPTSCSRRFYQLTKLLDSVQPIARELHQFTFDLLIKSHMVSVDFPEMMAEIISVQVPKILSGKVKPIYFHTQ
Procedure, shortened: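 Antagonist mode quantitative HTS in MDA-kb2 MMTV-luciferase cells, agonist R1881 at 0.5 nM final, 16 hr exposure at 37C and 0% CO2, luminescent detection.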

[3] = target: Estrogen receptor (Homo sapiens) (UniProt P03372); assay: qHTS assay to identify small molecule antagonists of the estrogen receptor alpha (ER-alpha) signaling pathway using the BG1 cell line in the presence of 0.1 nM 17-beta-estradiol (AID 1259244); further: nearly all actives have a fitted effect of over 50% in size
Sequence of Estrogen receptor (Homo sapiens) (P03372 whole entry, looked up): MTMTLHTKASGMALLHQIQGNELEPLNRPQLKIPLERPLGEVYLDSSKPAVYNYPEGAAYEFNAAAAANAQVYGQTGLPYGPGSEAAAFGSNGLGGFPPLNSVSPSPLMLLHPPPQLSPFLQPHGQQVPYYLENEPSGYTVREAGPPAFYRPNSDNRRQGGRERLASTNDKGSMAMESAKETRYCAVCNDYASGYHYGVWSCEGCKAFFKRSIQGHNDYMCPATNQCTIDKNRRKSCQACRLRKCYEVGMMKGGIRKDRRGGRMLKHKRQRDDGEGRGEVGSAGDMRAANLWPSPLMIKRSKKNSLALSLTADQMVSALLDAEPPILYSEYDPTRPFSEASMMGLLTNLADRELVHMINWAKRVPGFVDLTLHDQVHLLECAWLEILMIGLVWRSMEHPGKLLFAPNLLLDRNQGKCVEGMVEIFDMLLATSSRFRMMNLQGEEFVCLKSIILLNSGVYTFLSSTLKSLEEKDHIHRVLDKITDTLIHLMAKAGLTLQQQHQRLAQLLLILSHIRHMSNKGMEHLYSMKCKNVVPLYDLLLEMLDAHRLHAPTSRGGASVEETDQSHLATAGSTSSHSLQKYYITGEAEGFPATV
Procedure, shortened: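 Reporter is a stably transfected luciferase under four estrogen responsive elements in VM7Luc4E2 cells expressing native full-length ER-alpha; inhibition of 0.1 nM (final) 17beta-estradiol-driven signal over 22 h is read by luminescence.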

[4] = qHTS assay to identify small molecule HDAC inhibitors (AID 1259364);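 further: wild-type HCT-116 cells with endogenous class I/II HDAC activity; top concentration of the series differs between compounds; nearly all actives have a fitted effect of over 45% in size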
Procedure, shortened: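 Quantitative high-throughput format: overnight-seeded HCT-116 cells got compounds for 2 hr at 37C; HDAC-Glo I/II reagent added, 30 min RT, luminescence measured.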

[5] = qHTS assay to identify small molecule HDAC inhibitors - cell viability counter screen (AID 1259365); further: series mostly up to about 92 µM; nearly all actives have a fitted effect of over 50% in size
Procedure, shortened: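 Luminescence from CellTiter-Glo, developed 30min at room temperature, reports viability of wild-type HCT-116 cells treated 2hr with compounds at 37 C and 5% CO2 after overnight plating.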

[6] = qHTS assay to identify small molecule agonists of the sonic hedgehog signaling (Shh) pathway - cell viability counter screen (AID 1259366); further: nearly all actives have a fitted effect of over 50% in size
Procedure, shortened: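 Cytotoxicity counter screen run in the same wells as the Shh reporter assay. NIH/3T3 cells carrying a Gli1 response element–driven luciferase were treated with DMSO-dissolved compounds for 24hr, and live-cell protease activity was measured with CellTiter-Fluor.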

[7] = qHTS assay to identify small molecule antagonists of the sonic hedgehog signaling (Shh) pathway - cell viability counter screen (AID 1259367); further: nearly all actives have a fitted effect of over 55% in size
Procedure, shortened: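 Viability was read by CellTiter-Fluor fluorescence in the same wells, reagent added 23 hr into compound treatment and incubated 1 hr at 37C. The 3T3 Gli1-Luc reporter cells (2,000/well) received conditioned medium after compound and ran 24 hr.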

[8] = qHTS assay to identify small molecule agonists of the sonic hedgehog signaling (Shh) pathway (AID 1259368; calls by dose curve;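 further: NIH/3T3-derived 3T3Gli1-Luc cells carrying a stable Gli1-driven firefly luciferase reporter; series mostly up to about 92 µM; nearly all actives have a fitted effect of over 15% in size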)
Procedure, shortened: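 Quantitative high-throughput format using a Gli1-driven firefly luciferase reporter line derived from NIH/3T3 cells. After a 24 hr compound treatment at 37 C and 5% CO2, luminescence reported Gli1 response element activity.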

[9] = qHTS assay to identify small molecule antagonists of the sonic hedgehog signaling (Shh) pathway (AID 1259369; calls by dose curve; further: nearly all actives have a fitted effect of over 45% in size; further: potency means the concentration at half of the fitted maximal effect)
Procedure, shortened: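 Stable Gli1-Luc reporter NIH/3T3 clone; quantitative HTS in stimulated mode with conditioned medium. Luminescence measured after 24hr compound treatment at 37 C.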

[10] = qHTS assay to identify small molecule agonists of the androgen receptor (AR) signaling pathway in the presence of an antagonist - cell viability counter screen (AID 1259379); further: nearly all actives have a fitted effect of over 25% in size; further: potency means the concentration at half of the fitted maximal effect
Procedure, shortened: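 Nilutamide-containing (3.0uM final) MDA-kb2 cultures, 3,000 cells/well, were treated with compounds across 15 concentrations. After 16 hr at 37C with no CO2, cell viability was determined by CellTiter-Fluor fluorescence in the luciferase assay wells.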

[11] = qHTS assay to identify small molecule agonists of the estrogen receptor beta (ER-beta) signaling pathway - cell viability counter screen (AID 1259380); further: nearly all actives have a fitted effect of over 30% in size; further: potency means the concentration at half of the fitted maximal effect
Procedure, shortened: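 Steps: plate ER-beta-UAS-bla HEK293T cells, rest 6 hr; add compounds in DMSO; incubate 16 hr at 37C, 5% CO2; add FRET substrate 2 hr; add CellTiter-Glo, wait 30 min at room temperature; read luminescence.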

[12] = target: Androgen receptor (Homo sapiens) (UniProt P10275); assay: qHTS assay to identify small molecule agonists of the androgen receptor (AR) signaling pathway in the presence of an antagonist (AID 1259381; calls by dose curve; further: nearly all actives have a fitted effect of over 15% in size)
Procedure, shortened: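 Reporter-gene luminescence from MDA-kb2 cells exposed 16hr at 37C (0% CO2) to 15-point compound titrations with 3.0uM final nilutamide as AR antagonist.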

[13] = qHTS assay to identify small molecule antagonists of the estrogen receptor beta (ER-beta) signaling pathway - cell viability counter screen (AID 1259382); further: nearly all actives have a fitted effect of over 55% in size; further: potency means the concentration at half of the fitted maximal effect
Procedure, shortened: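 Viability is scored by CellTiter-Glo luminescence (30 min, room temperature) in ER-beta-UAS-bla HEK293T wells already read for reporter fluorescence. Compound exposure lasts 16 hr at 37C alongside 1nM 17-beta-estradiol in charcoal-stripped serum medium.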

[14] = target: Estrogen receptor (Homo sapiens) (UniProt P03372); assay: qHTS assay to identify small molecule agonists of the estrogen receptor alpha (ER-alpha) signaling pathway in the presence of an antagonist (AID 1259383; calls by dose curve; further: top concentration of the series differs between compounds; nearly all actives have a fitted effect of over 15% in size)
Procedure, shortened: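 Readout was ERE-driven luciferase luminescence in VM7Luc4E2 cells, which express full-length ER-alpha endogenously. Compounds were tested at 15 concentrations for 22hr alongside 10.0nM ICI-182,780 (final concentration).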

[15] = qHTS assay to identify small molecule agonists or antagonists of the thyroid stimulating hormone receptor (TSHR) signaling pathway - wild type cell line counter screen (AID 1259384; calls by dose curve)
Procedure, shortened: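 Counter screen in untransfected Hek293: compounds (15-point titration, triplicate) plus phosphodiesterase inhibitor Ro20-1724 added after 18 h plating; 30 min RT. Intracellular cAMP via competitive d2/cryptate immunoassay, 1 h incubation.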

[16] = target: Thyrotropin receptor (Homo sapiens) (UniProt P16473); assay: qHTS assay to identify small molecule antagonists of the thyroid stimulating hormone receptor (TSHR) signaling pathway (AID 1259385; calls by dose curve; further: nearly all actives have a fitted effect of over 20% in size; further: potency means the concentration at half of the fitted maximal effect)
Sequence of Thyrotropin receptor (Homo sapiens) (P16473 whole entry, looked up): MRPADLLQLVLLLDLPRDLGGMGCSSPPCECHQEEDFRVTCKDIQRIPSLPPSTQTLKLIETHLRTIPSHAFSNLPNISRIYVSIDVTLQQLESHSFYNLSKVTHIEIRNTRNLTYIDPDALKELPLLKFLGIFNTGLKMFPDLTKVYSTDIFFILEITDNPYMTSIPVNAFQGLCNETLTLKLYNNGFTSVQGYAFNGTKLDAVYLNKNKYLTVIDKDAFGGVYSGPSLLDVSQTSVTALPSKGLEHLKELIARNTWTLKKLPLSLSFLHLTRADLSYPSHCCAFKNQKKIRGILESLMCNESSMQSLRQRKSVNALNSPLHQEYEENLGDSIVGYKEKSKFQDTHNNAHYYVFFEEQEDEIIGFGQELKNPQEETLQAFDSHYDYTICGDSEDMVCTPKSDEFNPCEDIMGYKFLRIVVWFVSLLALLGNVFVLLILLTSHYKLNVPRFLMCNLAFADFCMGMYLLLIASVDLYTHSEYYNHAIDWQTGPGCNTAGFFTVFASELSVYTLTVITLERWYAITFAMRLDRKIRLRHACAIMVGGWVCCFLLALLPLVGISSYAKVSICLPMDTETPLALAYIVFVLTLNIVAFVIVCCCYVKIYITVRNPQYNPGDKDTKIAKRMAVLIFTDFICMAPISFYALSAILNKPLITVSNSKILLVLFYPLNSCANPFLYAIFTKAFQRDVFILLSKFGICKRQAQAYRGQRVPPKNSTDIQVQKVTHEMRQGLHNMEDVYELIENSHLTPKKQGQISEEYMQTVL
Procedure, shortened: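 Antagonist mode: compound-treated TSHR-expressing HEK293 cells were stimulated with 1.5 ng/mL TSH (final) in presence of Ro20-1724 for 30 min at RT. HTRF cAMP detection after 1 h; each compound tested at 15 concentrations, triplicate.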

[17] = qHTS assay to identify small molecule agonists of the estrogen receptor alpha (ER-alpha) signaling pathway in the presence of an antagonist - cell viability counter screen (AID 1259386);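 further: series mostly up to about 92 µM; cells exposed to compounds for 22 h at 37 °C before the viability read; nearly all actives have a fitted effect of over 30% in size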
Procedure, shortened: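 In this counter screen, compound effects on VM7Luc4E2 viability were tested in the presence of the antagonist ICI-182,780 at 10.0nM final. Compounds were dosed at 15 concentrations, exposure lasted 22hr, and the CellTiter-Fluor signal was read.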

[18] = qHTS assay to identify small molecule phospholipidosis (PLD) inducers (AID 1259344; active means well fitted curve in the direction sought with a large enough effect; an effect the other way counts as inactive or inconclusive)
Procedure, shortened: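 Phospholipid accumulation was scored by imaging: fixed, Hoechst-counterstained HepG2 cells stained with LipidTOX Red after 24 h compound exposure at 37 C. Read-outs were pit count and pit intensity per well or per cell, with amiodarone and DMSO controls.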

[19] = target: Estrogen receptor beta (Homo sapiens) (UniProt Q92731); assay: qHTS assay to identify small molecule agonists of the estrogen receptor beta (ER-beta) signaling pathway (AID 1259377; active means well fitted activation curve with a large enough effect in the signal ratio in the repeat runs, not every such curve was filed as active; the % refers to the signal ratio)
Sequence of Estrogen receptor beta (Homo sapiens) (Q92731 whole entry, looked up): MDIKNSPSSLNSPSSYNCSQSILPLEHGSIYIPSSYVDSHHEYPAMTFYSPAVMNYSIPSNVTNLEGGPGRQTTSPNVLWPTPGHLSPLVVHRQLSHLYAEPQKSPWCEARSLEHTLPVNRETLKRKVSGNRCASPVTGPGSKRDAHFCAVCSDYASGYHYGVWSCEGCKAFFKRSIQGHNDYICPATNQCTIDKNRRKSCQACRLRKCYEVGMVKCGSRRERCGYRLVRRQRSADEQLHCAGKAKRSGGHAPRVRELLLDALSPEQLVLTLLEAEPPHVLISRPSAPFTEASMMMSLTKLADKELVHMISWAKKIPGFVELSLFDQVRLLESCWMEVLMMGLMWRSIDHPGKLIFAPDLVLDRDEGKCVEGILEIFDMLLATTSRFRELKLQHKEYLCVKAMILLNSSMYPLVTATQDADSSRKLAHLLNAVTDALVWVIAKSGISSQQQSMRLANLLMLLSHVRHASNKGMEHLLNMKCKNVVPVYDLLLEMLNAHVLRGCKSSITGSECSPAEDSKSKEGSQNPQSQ
Procedure, shortened: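 HEK293T ER-beta-UAS-bla; 2% charcoal-stripped FBS; cells pre-incubated 6 hr, compound 16 hr, 37C/5% CO2; LiveBLAzer B/G FRET substrate 2 h RT; fluorescence intensity read.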

[20] = target: Estrogen receptor beta (Homo sapiens) (UniProt Q92731); assay: qHTS assay to identify small molecule antagonists of the estrogen receptor beta (ER-beta) signaling pathway (AID 1259378; active means well fitted inhibition curve with a large enough effect in the signal ratio in the repeat runs, not every such curve was filed as active; the % refers to the signal ratio)
Procedure, shortened: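 Antagonist mode: compounds added to beta-lactamase reporter HEK293T ER-beta-UAS cells stimulated with E2 (1nM final), 16 hr at 37C. LiveBLAzer B/G FRET substrate, 2 hours room temperature, fluorescence read-out.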
On the % scale 0 is the no-effect control and ±100 the full control effect.

O=S(=O)(O)c1ccc(Nc2nc(Nc3ccc(/C=C/c4ccc(Nc5nc(Nc6ccc(S(=O)(=O)O)cc6)nc(N(CCO)CCO)n5)cc4S(=O)(=O)O)c(S(=O)(=O)O)c3)nc(N(CCO)CCO)n2)cc1
inactive: Potency [1] | Potency [2] | Potency [3] | Potency [4] | Potency [5] | Potency [6] | Potency [7] | Potency [8] | Potency [9] | Potency [10] | Potency [11] | outcome [12] | Potency [13] | Potency [14] | outcome [15] | Potency [16] | Potency [17]

O=C(O)Cc1ccccc1Nc1c(Cl)cccc1Cl
inactive: Potency [1] | Potency [2] | Potency [3] | Potency [18] | Potency [4] | Potency [5] | Potency [6] | Potency [7] | Potency [8] | Potency [9] | Potency [19] | Potency [10] | outcome [12] | Potency [14] | outcome [15] | Potency [16]
active: Potency [11] 13.7 µM

CCN1C(=O)c2ccccc2C1Nc1ccc(OCCN2CCCCC2)cc1 (stereo unspecified)
active: Potency [9] 13.3 µM
inactive: Potency [1] | Potency [2] | Potency [3] | PLD induction [18] 0.829% [at 7.66 µM] | Potency [4] | Potency [5] | Potency [7] | Potency [8] | Potency [19] | Potency [20] | Potency [10] | outcome [12] | Potency [13] | Potency [14] | outcome [15] | Potency [16]

CC1(C)[C@@H](O)CC[C@]2(C)[C@H]3C(=O)C=C4[C@@H]5C[C@@](C)(C(=O)O)CC[C@]5(C)CC[C@@]4(C)[C@]3(C)CC[C@@H]12
inactive: Potency [1] | Potency [2] | Potency [3] | Potency [18] | Potency [4] | Potency [5] | Potency [7] | Potency [8] | Potency [9] | Potency [19] | Potency [10] | outcome [12] | Potency [13] | Potency [14] | outcome [15] | Potency [17]

FC(F)(F)c1cccc(Cl)c1
inactive: Potency [1] | Potency [2] | Potency [3] | Potency [4] | Potency [5] | Potency [6] | Potency [7] | Potency [8] | Potency [9] | Potency [19] | Potency [10] | outcome [12] | Potency [13] | Potency [14] | Potency [16] | Potency [17]

ClCCl
inactive: Potency [1] | Potency [2] | Potency [3] | Potency [4] | Potency [5] | Potency [6] | Potency [7] | Potency [8] | Potency [9] | Potency [10] | Potency [11] | outcome [12] | Potency [13] | Potency [14] | Potency [17]

CN(C)Cc1ccccc1O
inactive: Potency [1] | Potency [2] | Potency [3] | Potency [4] | Potency [5] | Potency [6] | Potency [7] | Potency [8] | Potency [19] | Potency [20] | Potency [10] | Potency [11] | outcome [12] | Potency [13] | Potency [14] | outcome [15] | Potency [16]

CC(=O)c1ccc(C(C)=O)cc1
inactive: Potency [1] | Potency [2] | Potency [4] | Potency [5] | Potency [6] | Potency [7] | Potency [8] | Potency [19] | Potency [20] | Potency [10] | Potency [11] | outcome [12] | Potency [13] | outcome [15] | Potency [16]

CN(C)CCN1CCN(c2cccc(Cl)c2)C1=O
inactive: Potency [1] | Potency [2] | Potency [3] | Potency [4] | Potency [5] | Potency [6] | Potency [7] | Potency [8] | Potency [9] | Potency [19] | Potency [10] | Potency [11] | outcome [12] | Potency [13] | Potency [14] | outcome [15] | Potency [16] | Potency [17]

Cc1cc(C)c(/C=C2\C(=O)Nc3ccccc32)[nH]1
inactive: Potency [1] | Potency [3] | Potency [18] | Potency [5] | Potency [6] | Potency [7] | Potency [8] | Potency [10] | outcome [12] | Potency [13] | Potency [14]
active: Potency [2] 13.3 µM | Potency [11] 11.9 µM

CCCCC(CC)CN1CN(CC(CC)CCCC)CC(C)(N)C1 (stereo unspecified)
inactive: Potency [3] | Potency [18] | Potency [4] | Potency [5] | Potency [7] | Potency [8] | Potency [9] | Potency [19] | Potency [20] | outcome [12] | Potency [13] | Potency [14] | outcome [15] | Potency [17]
active: Potency [1] 26.6 µM | Potency [2] 26.6 µM | Potency [10] 21.1 µM | Potency [16] 21.1 µM

COC1=C(OC)C(=O)C(CCCCCCCCCCO)=C(C)C1=O
inactive: Potency [1] | Potency [18] | Potency [4] | Potency [5] | Potency [6] | Potency [7] | Potency [8] | Potency [9] | outcome [12] | Potency [14]
active: Potency [2] 29.8 µM | Potency [11] 23.7 µM | Potency [13] 23.7 µM

O=C(/C=C/c1ccccc1)OC/C=C/c1ccccc1
inactive: Potency [1] | Potency [2] | Potency [3] | Potency [4] | Potency [5] | Potency [7] | Potency [8] | Potency [19] | Potency [10] | Potency [11] | outcome [12] | Potency [13] | Potency [14] | outcome [15] | Potency [16] | Potency [17]

Cc1cc(=O)oc2cc(O)cc(O)c12
inactive: Potency [1] | Potency [2] | Potency [4] | Potency [7] | Potency [8] | Potency [10] | Potency [11] | outcome [12] | Potency [13] | Potency [14] | outcome [15] | Potency [17]
active: Potency [9] 21.8 µM
